Records with an inconclusive call do not appear. Calls of active or inactive are those of the source. The calls were made as follows: active = hit-call score of the fitted dose curve at least 0.9, where 1 is the maximum; inconclusive = response in the unintended direction; inactive = score below 0.9.
biological target: AR (gene 367) (UniProt P10275); assay: ACEA_AR_agonist_80hr: ACEA Biosciences xCELLigence Real-Time Cell Analysis on Androgen Receptor Agonism for Proliferation (AID 2283783);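 also: hits increase impedance growth signal above DMSO baseline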
Sequence (P10275 whole entry, looked up): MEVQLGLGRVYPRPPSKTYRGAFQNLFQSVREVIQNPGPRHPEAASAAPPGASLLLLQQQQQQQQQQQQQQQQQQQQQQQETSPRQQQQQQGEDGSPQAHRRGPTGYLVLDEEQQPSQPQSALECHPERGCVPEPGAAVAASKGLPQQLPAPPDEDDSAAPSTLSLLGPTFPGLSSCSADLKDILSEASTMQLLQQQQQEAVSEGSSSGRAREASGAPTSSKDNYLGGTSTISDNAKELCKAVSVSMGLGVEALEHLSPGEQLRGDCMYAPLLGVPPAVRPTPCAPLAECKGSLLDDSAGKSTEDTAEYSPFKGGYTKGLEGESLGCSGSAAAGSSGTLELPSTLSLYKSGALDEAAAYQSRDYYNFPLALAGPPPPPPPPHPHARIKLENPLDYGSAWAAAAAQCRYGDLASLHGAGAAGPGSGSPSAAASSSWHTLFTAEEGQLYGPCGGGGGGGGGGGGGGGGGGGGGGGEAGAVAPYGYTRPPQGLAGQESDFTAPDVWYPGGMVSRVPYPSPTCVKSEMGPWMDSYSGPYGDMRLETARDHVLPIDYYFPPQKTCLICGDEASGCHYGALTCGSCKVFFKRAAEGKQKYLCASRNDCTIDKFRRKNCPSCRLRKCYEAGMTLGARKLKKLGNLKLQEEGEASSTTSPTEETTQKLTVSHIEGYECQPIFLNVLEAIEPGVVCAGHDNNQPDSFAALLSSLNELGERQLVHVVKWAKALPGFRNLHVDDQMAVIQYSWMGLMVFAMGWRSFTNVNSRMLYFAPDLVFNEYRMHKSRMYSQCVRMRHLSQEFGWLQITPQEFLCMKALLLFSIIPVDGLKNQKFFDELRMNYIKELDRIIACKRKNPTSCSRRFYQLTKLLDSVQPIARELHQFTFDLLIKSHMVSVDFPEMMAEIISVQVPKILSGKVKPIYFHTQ
Summary of the method: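 Impedance (RT-CES) growth signal at 80 h post-dose; 22Rv1 cells, 8-pt 1:4 series, top 100 uM final, DMSO ≤0.5%; duplicate plates; gain-of-signal fit relative to DMSO baseline.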

Structure (SMILES) | outcome
CCCCN(CC)C(=O)SCCC | inactive
c1cc2c3c(cccc3c1)CC2 | inactive
CCNc1nc(Cl)nc(NC(C)(C)C)n1 | inactive
CCN(CC)c1ccccc1 | inactive

system: not listed separately; assay: STM_H9_NormalizedViability: Cytotoxicity Assessment at 120 hours in the Stemina devTOX quickPredict H9 human embryonic stem cell (hESC)-based Assay (AID 2283784)
Summary of the method: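 Viability endpoint: background-corrected CellTiter-Fluor RFU expressed relative to the 0.1% DMSO mean on each plate. Undifferentiated H9 cells were treated with daily re-dosing and media change, and loss of signal was fitted.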

Structure (SMILES) | outcome | AC50
O=C(O)C1C(C(=O)O)C2(Cl)C(Cl)=C(Cl)C1(Cl)C2(Cl)Cl (stereo not given) | inactive | –
CCC(C)(C)c1ccc(O)cc1 | – | 50 µM (active)
CCC1(c2ccccc2)C(=O)N=C(O)NC1=O (stereo not given) | inactive | –
Nc1ccc2ccccc2c1 | inactive | –
CCCCC(CC)COP(=O)(Oc1ccccc1)Oc1ccccc1 (stereo not given) | inactive | –
CCOC(=O)c1ccccc1C(=O)OCC | inactive | –
Cc1ccc(N)cc1N | – | 36.1 µM (active)

biological target: AR (gene 367) (UniProt P10275); assay: ACEA_AR_antagonist_80hr: ACEA Biosciences xCELLigence Real-Time Cell Analysis on Androgen Receptor Antagonism for Proliferation (AID 2283787);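 also: 22Rv1 human prostate cancer cells with growth followed by electrical impedance; hits lower the impedance growth signal relative to DMSO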
Summary of the method: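 Measures real-time proliferation of 22Rv1 prostate cancer cells by electrode impedance at 80 hours after dosing. Test articles ran at eight concentrations (1:4 steps, top 100 uM final) in biological duplicate.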

Structure (SMILES) | outcome | AC50
CC(C)(C)N(NC(=O)c1ccc(Cl)cc1)C(=O)c1ccccc1 | inactive | –
CCCCN(CC)C(=O)SCCC | inactive | –
c1cc2c3c(cccc3c1)CC2 | inactive | –
CCNc1nc(Cl)nc(NC(C)(C)C)n1 | inactive | –
[N-]=[N+]=[N-] | – | 50 µM (active)
CCCCC(CC)COP(=O)(Oc1ccccc1)Oc1ccccc1 (stereo not given) | – | 16.6 µM (active)
CO/N=C(/C(=O)OC)c1ccccc1COc1ccccc1C | inactive | –
CCN(CC)c1ccccc1 | inactive | –
CC1(C)CN=C(NN=C(/C=C/c2ccc(C(F)(F)F)cc2)/C=C/c2ccc(C(F)(F)F)cc2)NC1 | – | 12.3 µM (active)

— PubChem BioAssay (EPA / NIEHS)
